Each structure is given as a SMILES string.

The target of one experiment is Solute carrier family 2, facilitated glucose transporter member 1 (Homo sapiens) (UniProt P11166). Briefly: ST_JUDE_LEISH: Cytotoxicity at 2uM final concentration against transgenic Leishmania Mexicana promastigotes LmGLUT1 that are glucose transport deficient and complemented with the human glucose transporter GLUT1. Activity is measured by DNA content using SYBR green in vitro. The format is functional.
Solute carrier family 2, facilitated glucose transporter member 1 (Homo sapiens), sequence (P11166 whole entry): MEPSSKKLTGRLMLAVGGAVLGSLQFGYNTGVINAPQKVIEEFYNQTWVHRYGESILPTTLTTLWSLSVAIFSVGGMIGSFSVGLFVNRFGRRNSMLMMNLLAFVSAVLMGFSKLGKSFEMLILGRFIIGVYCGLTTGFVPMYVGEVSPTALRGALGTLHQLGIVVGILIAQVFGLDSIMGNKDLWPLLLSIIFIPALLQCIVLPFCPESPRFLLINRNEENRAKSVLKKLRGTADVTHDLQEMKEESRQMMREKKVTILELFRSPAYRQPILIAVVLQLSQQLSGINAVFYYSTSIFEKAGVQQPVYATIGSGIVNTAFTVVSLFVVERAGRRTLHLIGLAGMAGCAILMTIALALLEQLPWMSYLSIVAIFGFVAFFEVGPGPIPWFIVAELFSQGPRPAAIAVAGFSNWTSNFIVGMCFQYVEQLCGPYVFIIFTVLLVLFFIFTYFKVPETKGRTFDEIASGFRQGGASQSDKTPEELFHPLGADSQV
With `FC(F)(F)c1ccc(N2CCCN(Cc3cccc(-c4ccccc4CNCc4ccc5c(c4)OCO5)c3)CC2)nc1`, the inhibition came to 2.61%.

On to `O=C(Nc1ccc(-c2csc3nccn23)cc1)c1ccc(Cl)cc1`, for which the inhibition was 5.5%.

In the case of `CCCCc1ccc(NC(=O)Nc2ccc3c(c2)CCNCC3)cc1`, the inhibition was found to be 0.82%.

In the case of `COc1ccc2nccc([C@@H](O)CN3CCC(NC(=O)C(c4cccs4)N4CCN(c5ccc(F)cc5)CC4)CC3)c2c1` (stereo not given in full), the inhibition amounted to 5%.

Consider `COc1ccc(Br)cc1/C=C/C(=O)Nc1ccc(C2CCN(C)CC2)cc1`, for which the inhibition was 3.58%.

In the case of `Cc1cc(C(=O)CN2C(=O)NC3(CCCc4ccccc43)C2=O)c(C)n1Cc1ccc(F)cc1` (stereo not given), the inhibition is 2.81%.

For the compound `CC(C)C1=NC(=O)c2cc([N+](=O)[O-])ccc2CN1`, the inhibition is 1.78%.

Consider `COc1ccc(Cl)cc1C(=O)Nc1ccc(-c2nc3ccccc3[nH]2)cc1`, for which the inhibition was 4.93%.

For `CN1CCC(N2CCN(Cc3ccc(-c4cccc(-c5nc6cc(F)ccc6[nH]5)c4)cc3)CC2)CC1`, the inhibition stood at 2.39%.

As to `Cc1cccc2nc(-c3cccc(-c4ccc(NC(=O)c5ccoc5)cc4)c3)[nH]c12`, the inhibition was -0.27%.

On to `Nc1nccc(-c2ccc3c(/C=C/c4ccccc4)cnc(N)c3c2)n1`, for which the inhibition is 18.2%.

On to `CCCCCc1ccc(N2C(N)=NC(N)=NC2(C)C)cc1`, for which the inhibition is 3.51%.

For `Fc1ccccc1-c1cc(Nc2ccncc2)nc(-c2cccnc2)n1`, the inhibition turned out to be 0.54%.

As to `NC(=O)c1cccc(C(=O)Nc2cccc(-c3csc(-c4nc5ccccc5[nH]4)c3)c2)c1`, the inhibition worked out at 2.68%.

On to `COc1ccc(NC(=O)c2ccc(-c3ccc(-c4cccnc4)cc3)c(C)c2)cc1OCCN(C)C`, for which the inhibition is 1.47%.

Regarding `c1ccc(CNCc2cccc(-c3csc(-c4nc5ccccc5[nH]4)c3)c2)cc1`, the inhibition worked out at 4.56%.

With `CC(O)C1CCCCN1C(=O)c1cccc(-c2ccc(-c3nc4ccccc4[nH]3)s2)c1` (stereo not given), the inhibition stood at 3.87%.

On to `O=C(CCC1CCCCC1=O)c1ccccc1` (stereo not given), for which the inhibition came to 3.73%.

Regarding `CC(C)(CNC(=O)[C@@H]1CCCN(CCOc2ccc(F)c(F)c2)C1)c1nc(-c2ccc(Cl)c(O)c2)c(-c2ccncc2)[nH]1`, the inhibition amounted to 0.3%.

Take `COc1ccccc1NC(=O)OC(COc1ccc(N)cc1)CN1CC=C(c2ccccc2)CC1` (stereo not given): the inhibition was 0.46%.

As for `Oc1ccccc1CNCc1ccc(-c2cnc(N3CCCC(c4ccccc4)C3)nc2)cc1` (stereo not given), the inhibition came out at 3.52%.

For `Cc1nc(N)nc(N)c1OCc1ccc(Cl)c(Cl)c1`, the inhibition was determined as 0.66%.

As to `COc1cccc(C=CC(=O)N(CCN)Cc2ccccc2)c1`, the inhibition is 6.9%.

For the compound `O=C(NCCCCCN1CCC(c2c[nH]c3ccccc23)CC1)Nc1cccc(Cl)c1`, the inhibition stood at 2.7%.

As to `CSc1ccc(NC(=O)Nc2cc(C)nc3ccccc23)cc1Br`, the inhibition was -2.43%.

For `COc1ccc(NC(=O)Nc2cccc(-c3cccc(-c4nc5cc(F)ccc5[nH]4)c3)c2)cc1`, the inhibition was found to be 1.35%.

As for `O=C(Nc1cccc(-c2ccc(-c3nc4cc(C(F)(F)F)ccc4[nH]3)cc2)c1)Nc1ccc(Cl)c(Cl)c1`, the inhibition was 3.88%.

For the compound `Cc1nc(O)c2c(ccc3ccc(CNc4ccc(C(=O)N[C@@H](CCC(=O)O)C(=O)O)cc4)cc32)n1`, the inhibition amounted to 0.64%.

For the compound `CN1CCN(CCCN(Cc2ccc(-c3ccc(CNCCc4ccccc4)cc3)cc2)C(=O)c2cccs2)CC1`, the inhibition was 2.36%.

As to `CC(C)NCc1ccc(-c2cccc(NC(=O)c3ccc(C#N)cc3)c2)cc1`, the inhibition stood at 6.75%.

In the case of `Nc1c(Cl)cc(C(O)CNCCCCCOCCCc2ccc(O)c3ncccc23)cc1Cl` (stereo not given), the inhibition stood at 103%.

On to `O=C(NCCCCN1CCC(c2ccc3c(c2O)CCCC3)CC1)c1ccc(NC(=O)c2ccc(Cl)cc2)cc1`, for which the inhibition amounted to 1.7%.

As for `CC(C)(C)c1ccccc1OC(=O)c1ccccc1`, the inhibition is -1.66%.

On to `Cc1ccc(/C=C2/SC(=Nc3ccccc3)NC2=O)c(C)c1`, for which the inhibition was 13.2%.

Consider `CCCCN(CCCC)CCCN(CCCN(CCCC)CCCC)c1cc(C)nc(Nc2ccc(Br)cc2)n1`, for which the inhibition is -1.21%.

As to `CC1CCN(Cc2c(O)ccc3c(CN4CCC(C)CC4)c(O)ccc23)CC1`, the inhibition is 4.79%.

As to `N#Cc1cccc(NC(=O)Nc2cccc(-c3cccc(-c4nc5cc(F)ccc5[nH]4)c3)c2)c1`, the inhibition stood at 9.7%.

As to `CN1CCc2ccc(NC(=O)Nc3cccc(C(=O)c4ccccc4)c3)cc2C1`, the inhibition worked out at 3.19%.

Take `O=C(Nc1ccc(-c2nc3ccccc3[nH]2)cc1)c1cccc(S(=O)(=O)N2CCCC2)c1`: the inhibition amounted to 6.3%.

Turning to `Fc1ccc2cc(C=Cc3ccncc3)[nH]c2c1`, the inhibition turned out to be 2.24%.

A further experiment deals with Hexose transporter 1 (Plasmodium falciparum) (UniProt O97467). Nature of the experiment: ST_JUDE_LEISH: Cytotoxicity at 2uM final concentration against transgenic Leishmania Mexicana promastigotes LmPfHT that are glucose transport deficient and complemented with the Plasmodium falciparum hexose transporter. Activity is measured by DNA content using SYBR green in vitro. The format is functional.
Turning to `FC(F)(F)c1ccc(N2CCCN(Cc3cccc(-c4ccccc4CNCc4ccc5c(c4)OCO5)c3)CC2)nc1`, the inhibition was -2.51%.

As for `O=C(Nc1ccc(-c2csc3nccn23)cc1)c1ccc(Cl)cc1`, the inhibition amounted to 4.05%.

As to `CCCCc1ccc(NC(=O)Nc2ccc3c(c2)CCNCC3)cc1`, the inhibition worked out at 2.05%.

With `COc1ccc2nccc([C@@H](O)CN3CCC(NC(=O)C(c4cccs4)N4CCN(c5ccc(F)cc5)CC4)CC3)c2c1` (stereo not given in full), the inhibition was 3.71%.

Turning to `COc1ccc(Br)cc1/C=C/C(=O)Nc1ccc(C2CCN(C)CC2)cc1`, the inhibition was determined as 3.16%.

For the compound `Cc1cc(C(=O)CN2C(=O)NC3(CCCc4ccccc43)C2=O)c(C)n1Cc1ccc(F)cc1` (stereo not given), the inhibition stood at 2.54%.

With `CC(C)C1=NC(=O)c2cc([N+](=O)[O-])ccc2CN1`, the inhibition was 1.79%.

Consider `COc1ccc(Cl)cc1C(=O)Nc1ccc(-c2nc3ccccc3[nH]2)cc1`, for which the inhibition amounted to 3.29%.

As for `CN1CCC(N2CCN(Cc3ccc(-c4cccc(-c5nc6cc(F)ccc6[nH]5)c4)cc3)CC2)CC1`, the inhibition is 2.13%.

On to `Cc1cccc2nc(-c3cccc(-c4ccc(NC(=O)c5ccoc5)cc4)c3)[nH]c12`, for which the inhibition worked out at 2.14%.

Turning to `Nc1nccc(-c2ccc3c(/C=C/c4ccccc4)cnc(N)c3c2)n1`, the inhibition is 24.5%.

Turning to `CCCCCc1ccc(N2C(N)=NC(N)=NC2(C)C)cc1`, the inhibition is 2.87%.

As to `Fc1ccccc1-c1cc(Nc2ccncc2)nc(-c2cccnc2)n1`, the inhibition was 1.28%.

Consider `NC(=O)c1cccc(C(=O)Nc2cccc(-c3csc(-c4nc5ccccc5[nH]4)c3)c2)c1`, for which the inhibition came out at 2.2%.

Consider `COc1ccc(NC(=O)c2ccc(-c3ccc(-c4cccnc4)cc3)c(C)c2)cc1OCCN(C)C`, for which the inhibition came out at 1.09%.

On to `c1ccc(CNCc2cccc(-c3csc(-c4nc5ccccc5[nH]4)c3)c2)cc1`, for which the inhibition was 5.03%.

Turning to `CC(O)C1CCCCN1C(=O)c1cccc(-c2ccc(-c3nc4ccccc4[nH]3)s2)c1` (stereo not given), the inhibition was determined as 5.96%.

For `O=C(CCC1CCCCC1=O)c1ccccc1` (stereo not given), the inhibition worked out at 2.15%.

Take `CC(C)(CNC(=O)[C@@H]1CCCN(CCOc2ccc(F)c(F)c2)C1)c1nc(-c2ccc(Cl)c(O)c2)c(-c2ccncc2)[nH]1`: the inhibition was -0.12%.

On to `COc1ccccc1NC(=O)OC(COc1ccc(N)cc1)CN1CC=C(c2ccccc2)CC1` (stereo not given), for which the inhibition is 0.25%.

Consider `Oc1ccccc1CNCc1ccc(-c2cnc(N3CCCC(c4ccccc4)C3)nc2)cc1` (stereo not given), for which the inhibition amounted to 2.64%.

Turning to `Cc1nc(N)nc(N)c1OCc1ccc(Cl)c(Cl)c1`, the inhibition was determined as 1.73%.

Take `COc1cccc(C=CC(=O)N(CCN)Cc2ccccc2)c1`: the inhibition is 8.75%.

As for `O=C(NCCCCCN1CCC(c2c[nH]c3ccccc23)CC1)Nc1cccc(Cl)c1`, the inhibition was found to be 0.53%.

As to `CSc1ccc(NC(=O)Nc2cc(C)nc3ccccc23)cc1Br`, the inhibition worked out at 0.36%.

Regarding `COc1ccc(NC(=O)Nc2cccc(-c3cccc(-c4nc5cc(F)ccc5[nH]4)c3)c2)cc1`, the inhibition was determined as 1.38%.

With `O=C(Nc1cccc(-c2ccc(-c3nc4cc(C(F)(F)F)ccc4[nH]3)cc2)c1)Nc1ccc(Cl)c(Cl)c1`, the inhibition was found to be 2.8%.

Regarding `Cc1nc(O)c2c(ccc3ccc(CNc4ccc(C(=O)N[C@@H](CCC(=O)O)C(=O)O)cc4)cc32)n1`, the inhibition is 2.36%.

Consider `CN1CCN(CCCN(Cc2ccc(-c3ccc(CNCCc4ccccc4)cc3)cc2)C(=O)c2cccs2)CC1`, for which the inhibition was found to be 1.19%.

Regarding `CC(C)NCc1ccc(-c2cccc(NC(=O)c3ccc(C#N)cc3)c2)cc1`, the inhibition was found to be 4.9%.

In the case of `Nc1c(Cl)cc(C(O)CNCCCCCOCCCc2ccc(O)c3ncccc23)cc1Cl` (stereo not given), the inhibition was determined as 99.7%.

For `O=C(NCCCCN1CCC(c2ccc3c(c2O)CCCC3)CC1)c1ccc(NC(=O)c2ccc(Cl)cc2)cc1`, the inhibition stood at 2.56%.

As to `CC(C)(C)c1ccccc1OC(=O)c1ccccc1`, the inhibition was -1.47%.

Take `Cc1ccc(/C=C2/SC(=Nc3ccccc3)NC2=O)c(C)c1`: the inhibition amounted to 12.1%.

For the compound `CCCCN(CCCC)CCCN(CCCN(CCCC)CCCC)c1cc(C)nc(Nc2ccc(Br)cc2)n1`, the inhibition is -0.35%.

For the compound `CC1CCN(Cc2c(O)ccc3c(CN4CCC(C)CC4)c(O)ccc23)CC1`, the inhibition was 6.78%.

In the case of `N#Cc1cccc(NC(=O)Nc2cccc(-c3cccc(-c4nc5cc(F)ccc5[nH]4)c3)c2)c1`, the inhibition is 7.87%.

For the compound `CN1CCc2ccc(NC(=O)Nc3cccc(C(=O)c4ccccc4)c3)cc2C1`, the inhibition worked out at 2.01%.

Regarding `O=C(Nc1ccc(-c2nc3ccccc3[nH]2)cc1)c1cccc(S(=O)(=O)N2CCCC2)c1`, the inhibition was determined as 2.8%.

For the compound `Fc1ccc2cc(C=Cc3ccncc3)[nH]c2c1`, the inhibition came out at 4.09%.

These data come from ChEMBL document CHEMBL3433997, “St. Jude Leishmania screening dataset” (2016).
